# From PubChem BioAssay (NCI)
# The panel holds about 79,000 compounds, 15% with a hit somewhere; the sample as a whole holds those more often. Values without a mark were called inactive. Activity calls are given as the source filed them. Cut-off read from the data, not from the text of the source: active = growth inhibition above about 70%; inactive = the rest.
# Legend:
# [1] = NCI Yeast Anticancer Drug Screen. Data for the rad52 strain (AID 147);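 note: 0% = growth of vehicle-treated control cultures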; conditions: S. cerevisiae rad52 mutant growth inhibition, active compounds read high
# Procedure, shortened: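 Yeast strain carrying a DNA damage repair alteration was exposed to test compounds. Growth inhibition was measured relative to vehicle-treated controls.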
# [2] = NCI Yeast Anticancer Drug Screen. Data for the wt1 strain (AID 149);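 note: 0% = growth of vehicle-treated wt1 cultures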; conditions: S. cerevisiae wt1 strain (SPY 50644) growth inhibition, active compounds read high
# Procedure, shortened: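 Vehicle-normalised growth inhibition; strain wt1; compound exposure.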
# [3] = NCI Yeast Anticancer Drug Screen. Data for the rad50EPP+ strain (AID 151);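 note: 0% = growth of vehicle-treated control cultures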; conditions: S. cerevisiae rad50 mutant strain, active compounds read high
# Procedure, shortened: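 Yeast strain carrying rad50 alteration (rad50EPP+) exposed to compounds; growth inhibition measured relative to vehicle-treated controls.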
# [4] = NCI Yeast Anticancer Drug Screen. Data for the rad50 strain (AID 155);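 note: 0% = growth of vehicle-only cultures of the same strain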; conditions: S. cerevisiae rad50 strain growth inhibition, active compounds read high
# Procedure, shortened: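 A DNA repair-deficient yeast mutant serves as the test organism; compound-induced growth inhibition is calculated against vehicle-treated cells.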
# [5] = NCI Yeast Anticancer Drug Screen. Data for the mec2-1 strain (AID 157); conditions: S. cerevisiae mec2-1 strain, active compounds read high
# Procedure, shortened: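 mec2-1 yeast strain, carrying an alteration in DNA damage repair or cell cycle control, was exposed to compounds; growth inhibition was measured relative to vehicle-treated controls.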
# [6] = NCI Yeast Anticancer Drug Screen. Data for the rad14 strain (AID 159);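 note: 0% = growth of vehicle-treated control cultures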; conditions: S. cerevisiae rad14 strain growth inhibition, active compounds read high
# Procedure, shortened: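 Vehicle-treated cultures served as the baseline for growth inhibition of a DNA repair-mutant yeast strain exposed to each compound.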
# [7] = NCI Yeast Anticancer Drug Screen. Data for the sgs1 mgt1 strain (AID 161);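 note: 0% = growth of cultures given vehicle only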; conditions: S. cerevisiae sgs1 mgt1 strain, active compounds read high
# Procedure, shortened: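 Percent growth inhibition was derived by comparing compound-exposed mutant yeast with vehicle-exposed cultures. The strain carries alterations in DNA damage repair.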
# [8] = NCI Yeast Anticancer Drug Screen. Data for the CLN2oe strain (AID 163);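 note: 0% = growth of vehicle-only control cultures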; conditions: S. cerevisiae CLN2oe strain, active compounds read high
# Procedure, shortened: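 Yeast cells carrying a defined cell-cycle control alteration were exposed to test compounds. Growth inhibition was scored against vehicle-treated control cultures.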
# [9] = NCI Yeast Anticancer Drug Screen. Data for the cln2 rad14 strain (AID 165);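 note: 0% = growth equal to vehicle treated cultures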; conditions: S. cerevisiae cln2 rad14 strain, active compounds read high
# Procedure, shortened: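 Yeast carrying cln2 and rad14 alterations (cell cycle control and DNA damage repair) were exposed to compounds. Growth inhibition was measured against vehicle-treated controls.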
# [10] = NCI Yeast Anticancer Drug Screen. Data for the bub3 strain (AID 167); conditions: S. cerevisiae bub3 mutant strain, active compounds read high
# Procedure, shortened: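 Inhibition values come from growth of compound-treated mutant yeast normalised to vehicle-treated controls.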
# [11] = NCI Yeast Anticancer Drug Screen. Data for the wt2 strain (AID 169);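 note: 0% = growth of vehicle-treated yeast cultures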; conditions: S. cerevisiae wt2 strain growth inhibition, active compounds read high
# Procedure, shortened: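 Yeast cells were exposed to test compounds, and growth inhibition was measured relative to vehicle-treated controls.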
# [12] = NCI Yeast Anticancer Drug Screen. Data for the mlh1 strain (AID 171);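 note: 0% = growth of vehicle-treated control cultures of the same strain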; conditions: S. cerevisiae mlh1 strain growth inhibition, active compounds read high
# Procedure, shortened: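 Yeast carrying a defined genetic alteration in DNA damage repair or cell cycle control were exposed to test compounds. Growth inhibition was measured relative to vehicle-treated controls.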
# [13] = NCI Yeast Anticancer Drug Screen. Data for the sgs1 strain (AID 173);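 note: 0% = growth of vehicle-only control cultures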; conditions: S. cerevisiae sgs1 mutant, active compounds read high
# Procedure, shortened: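 Yeast mutant strains carrying defined defects in DNA damage repair or cell cycle control were exposed to test compounds. Growth inhibition was scored against vehicle-treated controls.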
# [14] = NCI Yeast Anticancer Drug Screen. Data for the mlh1 rad18 strain (AID 175); conditions: S. cerevisiae mlh1 rad18 strain growth inhibition, active compounds read high
# Procedure, shortened: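 Growth inhibition of the yeast strain was measured after compound exposure and expressed relative to vehicle-treated controls. The strain carries defined defects in DNA damage repair.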
# [15] = NCI Yeast Anticancer Drug Screen. Data for the rad18 strain (AID 177); conditions: S. cerevisiae rad18 mutant growth inhibition, active compounds read high
# Procedure, shortened: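 Yeast carrying a defined DNA damage repair alteration were exposed to compounds. Growth inhibition was expressed relative to vehicle-treated controls.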
# [16] = NCI Yeast Anticancer Drug Screen. Data for the mgt1 strain (AID 153); conditions: S. cerevisiae mgt1 mutant growth inhibition, active compounds read high
# Procedure, shortened: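 Yeast mgt1 strain (DNA repair/cell-cycle alteration panel) exposed to compounds; growth inhibition measured relative to vehicle-treated controls.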
# [17] = at 5.0 µM (retest, dose inferred, filed as 0.5)
# [18] = at 50.0 µM (retest, dose inferred, filed as 5.0)
smiles,measurement,setting,value
CC1(C)N=C(N)N=C(N)N1c1cccc(N)c1.[Sn],growth inhibition,[1]; at 1.2 µM,18%
same,growth inhibition,[1]; at 3.7 µM,21%
same,growth inhibition,[1]; at 11.0 µM,19%
same,growth inhibition,[1]; at 33.0 µM,24%
same,growth inhibition,[1]; at 100.0 µM,43%
same,growth inhibition,[2]; at 1.2 µM,21%
same,growth inhibition,[2]; at 3.7 µM,17%
same,growth inhibition,[2]; at 11.0 µM,17%
same,growth inhibition,[2]; at 33.0 µM,29%
same,growth inhibition,[2]; at 100.0 µM,47%
same,growth inhibition,[3]; at 1.2 µM,-2%
same,growth inhibition,[3]; at 3.7 µM,-3%
same,growth inhibition,[3]; at 11.0 µM,-1%
same,growth inhibition,[3]; at 33.0 µM,-5%
same,growth inhibition,[3]; at 100.0 µM,-7%
same,growth inhibition,[4]; at 1.2 µM,5%
same,growth inhibition,[4]; at 3.7 µM,6%
same,growth inhibition,[4]; [17],24%
same,growth inhibition,[4]; at 11.0 µM,6%
same,growth inhibition,[4]; at 33.0 µM,24%
same,growth inhibition,[4]; [18],36%
same,growth inhibition,[4]; at 50.0 µM,9.35%
same,growth inhibition,[4]; at 100.0 µM,36%
same,growth inhibition,[5]; at 1.2 µM,2%
same,growth inhibition,[5]; at 3.7 µM,6%
same,growth inhibition,[5]; [17],7%
same,growth inhibition,[5]; at 11.0 µM,2%
same,growth inhibition,[5]; at 33.0 µM,15%
same,growth inhibition,[5]; [18],28%
same,growth inhibition,[5]; at 50.0 µM,-20.9%
same,growth inhibition,[5]; at 100.0 µM,33%
same,growth inhibition,[6]; at 1.2 µM,5%
same,growth inhibition,[6]; at 3.7 µM,9%
same,growth inhibition,[6]; at 11.0 µM,7%
same,growth inhibition,[6]; at 33.0 µM,18%
same,growth inhibition,[6]; at 100.0 µM,34%
same,growth inhibition,[7]; [17],45%
same,growth inhibition,[7]; [18],90% (active)
same,growth inhibition,[7]; at 50.0 µM,1.7%
same,growth inhibition,[8]; at 1.2 µM,-10%
same,growth inhibition,[8]; at 3.7 µM,-1%
same,growth inhibition,[8]; at 11.0 µM,-3%
same,growth inhibition,[8]; at 33.0 µM,-2%
same,growth inhibition,[8]; at 100.0 µM,-7%
same,growth inhibition,[9]; [17],5%
same,growth inhibition,[9]; [18],28%
same,growth inhibition,[9]; at 50.0 µM,-12.1%
same,growth inhibition,[10]; at 1.2 µM,-8%
same,growth inhibition,[10]; at 3.7 µM,-13%
same,growth inhibition,[10]; [17],9%
same,growth inhibition,[10]; at 11.0 µM,-18%
same,growth inhibition,[10]; at 33.0 µM,4%
same,growth inhibition,[10]; [18],29%
same,growth inhibition,[10]; at 50.0 µM,5.75%
same,growth inhibition,[10]; at 100.0 µM,17%
same,growth inhibition,[11]; at 1.2 µM,-3%
same,growth inhibition,[11]; at 3.7 µM,-4%
same,growth inhibition,[11]; at 11.0 µM,-1%
same,growth inhibition,[11]; at 33.0 µM,0%
same,growth inhibition,[11]; at 100.0 µM,1%
same,growth inhibition,[12]; at 1.2 µM,11%
same,growth inhibition,[12]; at 3.7 µM,22%
same,growth inhibition,[12]; at 11.0 µM,16%
same,growth inhibition,[12]; at 33.0 µM,29%
same,growth inhibition,[12]; at 100.0 µM,44%
same,growth inhibition,[13]; at 1.2 µM,14%
same,growth inhibition,[13]; at 3.7 µM,20%
same,growth inhibition,[13]; at 11.0 µM,19%
same,growth inhibition,[13]; at 33.0 µM,26%
same,growth inhibition,[13]; at 100.0 µM,52%
same,growth inhibition,[14]; [17],43%
same,growth inhibition,[14]; [18],78% (active)
same,growth inhibition,[14]; at 50.0 µM,-49.6%
same,growth inhibition,[15]; at 1.2 µM,-3%
same,growth inhibition,[15]; at 3.7 µM,2%
same,growth inhibition,[15]; at 11.0 µM,4%
same,growth inhibition,[15]; at 33.0 µM,17%
same,growth inhibition,[15]; at 100.0 µM,35%
CSc1ccccc1[As](C)C,growth inhibition,[1]; at 1.2 µM,1%
same,growth inhibition,[1]; at 3.7 µM,16%
same,growth inhibition,[1]; at 11.0 µM,84% (active)
same,growth inhibition,[1]; at 33.0 µM,99% (active)
same,growth inhibition,[1]; at 100.0 µM,99% (active)
same,growth inhibition,[2]; at 1.2 µM,-1%
same,growth inhibition,[2]; at 3.7 µM,15%
same,growth inhibition,[2]; at 11.0 µM,88% (active)
same,growth inhibition,[2]; at 33.0 µM,99% (active)
same,growth inhibition,[2]; at 100.0 µM,99% (active)
same,growth inhibition,[3]; at 1.2 µM,1%
same,growth inhibition,[3]; at 3.7 µM,11%
same,growth inhibition,[3]; at 11.0 µM,74% (active)
same,growth inhibition,[3]; at 33.0 µM,98% (active)
same,growth inhibition,[3]; at 100.0 µM,99% (active)
same,growth inhibition,[16]; at 1.2 µM,-1%
same,growth inhibition,[16]; at 3.7 µM,16%
same,growth inhibition,[16]; at 11.0 µM,75% (active)
same,growth inhibition,[16]; at 33.0 µM,99% (active)
same,growth inhibition,[16]; at 100.0 µM,99% (active)
same,growth inhibition,[4]; at 1.2 µM,7%
same,growth inhibition,[4]; at 3.7 µM,-15%
same,growth inhibition,[4]; [17],96% (active)
same,growth inhibition,[4]; at 11.0 µM,86% (active)
same,growth inhibition,[4]; at 33.0 µM,98% (active)
same,growth inhibition,[4]; [18],99% (active)
same,growth inhibition,[4]; at 50.0 µM,99.3% (active)
same,growth inhibition,[4]; at 100.0 µM,99% (active)
same,growth inhibition,[5]; at 1.2 µM,2%
same,growth inhibition,[5]; at 3.7 µM,24%
same,growth inhibition,[5]; [17],90% (active)
same,growth inhibition,[5]; at 11.0 µM,92% (active)
same,growth inhibition,[5]; at 33.0 µM,99% (active)
same,growth inhibition,[5]; [18],99% (active)
same,growth inhibition,[5]; at 50.0 µM,99.5% (active)
same,growth inhibition,[5]; at 100.0 µM,99% (active)
same,growth inhibition,[7]; [17],97% (active)
same,growth inhibition,[7]; [18],99% (active)
same,growth inhibition,[7]; at 50.0 µM,99.5% (active)
same,growth inhibition,[8]; at 1.2 µM,-4%
same,growth inhibition,[8]; at 3.7 µM,-1%
same,growth inhibition,[8]; at 11.0 µM,32%
same,growth inhibition,[8]; at 33.0 µM,99% (active)
same,growth inhibition,[8]; at 100.0 µM,98% (active)
same,growth inhibition,[9]; [17],27%
same,growth inhibition,[9]; [18],98% (active)
same,growth inhibition,[9]; at 50.0 µM,98.1% (active)
same,growth inhibition,[10]; at 1.2 µM,-6%
same,growth inhibition,[10]; at 3.7 µM,13%
same,growth inhibition,[10]; [17],1%
same,growth inhibition,[10]; at 11.0 µM,77% (active)
same,growth inhibition,[10]; at 33.0 µM,99% (active)
same,growth inhibition,[10]; [18],50%
same,growth inhibition,[10]; at 50.0 µM,98.8% (active)
same,growth inhibition,[10]; at 100.0 µM,99% (active)
same,growth inhibition,[11]; at 1.2 µM,-1%
same,growth inhibition,[11]; at 3.7 µM,21%
same,growth inhibition,[11]; at 11.0 µM,85% (active)
same,growth inhibition,[11]; at 33.0 µM,99% (active)
same,growth inhibition,[11]; at 100.0 µM,99% (active)
same,growth inhibition,[12]; at 1.2 µM,1%
same,growth inhibition,[12]; at 3.7 µM,20%
same,growth inhibition,[12]; at 11.0 µM,90% (active)
same,growth inhibition,[12]; at 33.0 µM,99% (active)
same,growth inhibition,[12]; at 100.0 µM,100% (active)
same,growth inhibition,[13]; at 1.2 µM,4%
same,growth inhibition,[13]; at 3.7 µM,34%
same,growth inhibition,[13]; at 11.0 µM,95% (active)
same,growth inhibition,[13]; at 33.0 µM,99% (active)
same,growth inhibition,[13]; at 100.0 µM,99% (active)
same,growth inhibition,[14]; [17],97% (active)
same,growth inhibition,[14]; [18],99% (active)
same,growth inhibition,[14]; at 50.0 µM,99.5% (active)
same,growth inhibition,[15]; at 1.2 µM,8%
same,growth inhibition,[15]; at 3.7 µM,43%
same,growth inhibition,[15]; at 11.0 µM,92% (active)
same,growth inhibition,[15]; at 33.0 µM,99% (active)
same,growth inhibition,[15]; at 100.0 µM,99% (active)
